Experimental data: ChEMBL document CHEMBL3988442, “University of Dundee, Small-Polar-MMV Screening Library” (2021)
For some of these results: Potency and affinity values are given separately.

Tests used:
Parameters in all cases: scale not given: direction of the effect not stated beside the values
[1] = molecular target: Protein translocase subunit SecA (Escherichia coli (strain K12)) (UniProt P10408); assay: Assay to Identify E. coli SecA ATPase Inhibitors; format: functional; conditions: 30 µM
[2] = molecular target: T1, Ubiquitin-activating enzyme e1, putative (Leishmania donovani (strain BPK282A1)) (UniProt E9BSI1); assay: Leishmania donovani Ubiquitin Activating Enzyme (LdE1); format: functional; conditions: 30 µM
T1 sequence (whole entry): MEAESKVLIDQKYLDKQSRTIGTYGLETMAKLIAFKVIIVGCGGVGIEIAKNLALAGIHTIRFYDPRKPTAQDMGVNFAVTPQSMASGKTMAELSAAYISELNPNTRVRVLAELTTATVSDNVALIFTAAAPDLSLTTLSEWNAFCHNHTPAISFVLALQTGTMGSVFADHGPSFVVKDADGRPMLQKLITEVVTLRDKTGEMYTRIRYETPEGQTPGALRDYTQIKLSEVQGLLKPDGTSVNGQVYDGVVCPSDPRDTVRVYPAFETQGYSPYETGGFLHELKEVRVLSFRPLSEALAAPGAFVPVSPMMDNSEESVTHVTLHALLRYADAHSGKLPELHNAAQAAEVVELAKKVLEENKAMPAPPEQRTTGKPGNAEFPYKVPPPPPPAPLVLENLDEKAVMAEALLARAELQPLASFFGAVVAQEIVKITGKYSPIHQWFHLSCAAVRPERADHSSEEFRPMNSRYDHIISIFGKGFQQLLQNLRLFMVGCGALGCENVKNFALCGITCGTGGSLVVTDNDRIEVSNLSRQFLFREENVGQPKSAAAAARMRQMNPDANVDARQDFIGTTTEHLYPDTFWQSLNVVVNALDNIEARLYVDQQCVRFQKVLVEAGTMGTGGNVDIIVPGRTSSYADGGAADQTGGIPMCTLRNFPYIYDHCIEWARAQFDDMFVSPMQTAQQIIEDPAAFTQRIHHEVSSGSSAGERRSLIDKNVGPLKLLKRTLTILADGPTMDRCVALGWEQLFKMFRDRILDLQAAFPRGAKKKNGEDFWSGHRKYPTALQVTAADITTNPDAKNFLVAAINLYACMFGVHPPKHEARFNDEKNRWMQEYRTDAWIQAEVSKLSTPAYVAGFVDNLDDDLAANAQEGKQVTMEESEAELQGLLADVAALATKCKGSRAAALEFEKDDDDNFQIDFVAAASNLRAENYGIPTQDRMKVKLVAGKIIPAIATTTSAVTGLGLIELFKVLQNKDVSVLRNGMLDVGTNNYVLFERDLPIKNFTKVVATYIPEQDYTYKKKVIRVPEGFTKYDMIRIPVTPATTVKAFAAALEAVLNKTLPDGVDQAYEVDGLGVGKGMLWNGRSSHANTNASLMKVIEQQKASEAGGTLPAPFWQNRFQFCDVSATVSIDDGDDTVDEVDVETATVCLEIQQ

[3] = molecular target: AMP-activated protein kinase, AMPK (Homo sapiens) (UniProt P54646+O43741+P54619+Q9UGJ0+Q9Y478+Q13131+Q9UGI9); assay: AMP-dependent Kinase enzyme assay. An in vitro enzyme assay that detects ADP turnover that is directly proportional to AMPK activity. This uses naive AMPK that is activated during the assay with MK-8722; format: functional; conditions: 30 µM
[4] = molecular target: Sialic acid-binding Ig-like lectin 9 (Homo sapiens) (UniProt Q9Y336); assay: Hs-Siglec9 ALPHAscreen SOP 20170721; conditions: 10 µM
[5] = tested on: Trypanosoma cruzi; assay: Trypanosoma cruzi phosphomannomutase and mannose-1-phosphate guanylyltransferase assay; format: functional; conditions: 10 µM
[6] = molecular target: T2, Arginase-2, mitochondrial (Homo sapiens) (UniProt P78540); assay: in vitro enzyme assay to detect the production of urea directly proportional to the activity of Arginase II; format: functional; conditions: 33.3 µM; note: in the data most compounds retested in dose-response had high values
T2 sequence (whole entry): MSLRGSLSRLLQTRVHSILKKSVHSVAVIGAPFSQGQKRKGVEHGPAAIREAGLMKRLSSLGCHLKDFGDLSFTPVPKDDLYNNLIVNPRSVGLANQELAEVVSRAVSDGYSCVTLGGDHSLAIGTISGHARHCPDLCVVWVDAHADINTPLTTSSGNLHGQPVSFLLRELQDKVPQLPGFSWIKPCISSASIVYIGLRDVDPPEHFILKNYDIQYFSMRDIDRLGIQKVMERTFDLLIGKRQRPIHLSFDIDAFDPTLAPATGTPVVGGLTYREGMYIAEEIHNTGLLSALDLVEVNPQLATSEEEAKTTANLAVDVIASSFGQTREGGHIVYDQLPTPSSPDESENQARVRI

[7] = molecular target: T3, Proteasome subunit beta (Trypanosoma cruzi) (UniProt O96673); assay: Trypanosoma cruzi proteasome chymotrypsin-like activity (TcProtChymo) assay.; note: in the data most compounds retested in dose-response had high values; format: functional; conditions: 9.37 µM
T3 sequence (whole entry): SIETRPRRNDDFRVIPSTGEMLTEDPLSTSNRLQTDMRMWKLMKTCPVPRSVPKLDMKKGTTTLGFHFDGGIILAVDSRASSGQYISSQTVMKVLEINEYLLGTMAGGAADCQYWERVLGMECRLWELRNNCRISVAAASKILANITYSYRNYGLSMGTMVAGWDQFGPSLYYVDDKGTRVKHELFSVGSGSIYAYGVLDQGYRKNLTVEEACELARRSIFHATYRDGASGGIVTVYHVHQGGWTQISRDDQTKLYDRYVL

[8] = species: Homo sapiens; assay: To identify inhibition of the IFN signalling (Jak-Stat) pathway via expression of an eGFP reporter gene under the control of an IFN-stimulated response element (ISRE) containing MxA promoter.; format: functional; conditions: 30 µM
[9] = molecular target: T4, Tyrosyl-tRNA synthetase, putative (Trypanosoma cruzi (strain CL Brener)) (UniProt Q4DSP6); assay: Trypanosoma cruzi tyrosyl tRNA synthetase (TcYRS) _High Tyrosine SOP; format: functional; conditions: 30 µM; note: in the data most compounds retested in dose-response had high values
T4 sequence (whole entry): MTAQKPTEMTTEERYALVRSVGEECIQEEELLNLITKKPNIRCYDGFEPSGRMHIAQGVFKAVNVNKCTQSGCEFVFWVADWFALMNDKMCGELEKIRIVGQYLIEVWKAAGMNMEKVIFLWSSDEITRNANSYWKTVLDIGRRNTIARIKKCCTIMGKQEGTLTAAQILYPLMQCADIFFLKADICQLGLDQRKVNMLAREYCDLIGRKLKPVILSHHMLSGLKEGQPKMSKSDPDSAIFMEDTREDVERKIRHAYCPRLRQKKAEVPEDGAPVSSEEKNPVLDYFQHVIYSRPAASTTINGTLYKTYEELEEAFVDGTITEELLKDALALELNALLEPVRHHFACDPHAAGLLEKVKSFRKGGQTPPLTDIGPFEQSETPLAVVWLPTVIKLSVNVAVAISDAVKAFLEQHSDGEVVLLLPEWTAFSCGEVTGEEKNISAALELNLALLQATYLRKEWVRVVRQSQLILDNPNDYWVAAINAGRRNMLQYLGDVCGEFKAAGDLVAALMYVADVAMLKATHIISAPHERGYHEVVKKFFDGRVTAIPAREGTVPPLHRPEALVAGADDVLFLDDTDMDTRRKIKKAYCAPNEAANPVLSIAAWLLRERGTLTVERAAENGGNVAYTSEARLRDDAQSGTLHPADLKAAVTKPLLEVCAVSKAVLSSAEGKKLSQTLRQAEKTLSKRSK

[10] = molecular target: T4, Tyrosyl-tRNA synthetase, putative (Trypanosoma cruzi (strain CL Brener)); assay: Trypanosoma cruzi tyrosyl tRNA synthetase (TcYRS) SOP; format: functional; conditions: 30 µM
[11] = molecular target: Chromo domain-containing protein 1 (Saccharomyces cerevisiae (strain ATCC 204508 / S288c) (Baker's yeast)) (UniProt P32657); assay: ScCHD-1 Enzyme Inhibition Assay; format: functional; conditions: 30 µM; note: in the data most compounds retested in dose-response had high values
Chain of Chromo domain-containing protein 1 (Saccharomyces cerevisiae (strain ATCC 204508 / S288c) (Baker's yeast)) (P32657 whole entry, the tested form may be a part): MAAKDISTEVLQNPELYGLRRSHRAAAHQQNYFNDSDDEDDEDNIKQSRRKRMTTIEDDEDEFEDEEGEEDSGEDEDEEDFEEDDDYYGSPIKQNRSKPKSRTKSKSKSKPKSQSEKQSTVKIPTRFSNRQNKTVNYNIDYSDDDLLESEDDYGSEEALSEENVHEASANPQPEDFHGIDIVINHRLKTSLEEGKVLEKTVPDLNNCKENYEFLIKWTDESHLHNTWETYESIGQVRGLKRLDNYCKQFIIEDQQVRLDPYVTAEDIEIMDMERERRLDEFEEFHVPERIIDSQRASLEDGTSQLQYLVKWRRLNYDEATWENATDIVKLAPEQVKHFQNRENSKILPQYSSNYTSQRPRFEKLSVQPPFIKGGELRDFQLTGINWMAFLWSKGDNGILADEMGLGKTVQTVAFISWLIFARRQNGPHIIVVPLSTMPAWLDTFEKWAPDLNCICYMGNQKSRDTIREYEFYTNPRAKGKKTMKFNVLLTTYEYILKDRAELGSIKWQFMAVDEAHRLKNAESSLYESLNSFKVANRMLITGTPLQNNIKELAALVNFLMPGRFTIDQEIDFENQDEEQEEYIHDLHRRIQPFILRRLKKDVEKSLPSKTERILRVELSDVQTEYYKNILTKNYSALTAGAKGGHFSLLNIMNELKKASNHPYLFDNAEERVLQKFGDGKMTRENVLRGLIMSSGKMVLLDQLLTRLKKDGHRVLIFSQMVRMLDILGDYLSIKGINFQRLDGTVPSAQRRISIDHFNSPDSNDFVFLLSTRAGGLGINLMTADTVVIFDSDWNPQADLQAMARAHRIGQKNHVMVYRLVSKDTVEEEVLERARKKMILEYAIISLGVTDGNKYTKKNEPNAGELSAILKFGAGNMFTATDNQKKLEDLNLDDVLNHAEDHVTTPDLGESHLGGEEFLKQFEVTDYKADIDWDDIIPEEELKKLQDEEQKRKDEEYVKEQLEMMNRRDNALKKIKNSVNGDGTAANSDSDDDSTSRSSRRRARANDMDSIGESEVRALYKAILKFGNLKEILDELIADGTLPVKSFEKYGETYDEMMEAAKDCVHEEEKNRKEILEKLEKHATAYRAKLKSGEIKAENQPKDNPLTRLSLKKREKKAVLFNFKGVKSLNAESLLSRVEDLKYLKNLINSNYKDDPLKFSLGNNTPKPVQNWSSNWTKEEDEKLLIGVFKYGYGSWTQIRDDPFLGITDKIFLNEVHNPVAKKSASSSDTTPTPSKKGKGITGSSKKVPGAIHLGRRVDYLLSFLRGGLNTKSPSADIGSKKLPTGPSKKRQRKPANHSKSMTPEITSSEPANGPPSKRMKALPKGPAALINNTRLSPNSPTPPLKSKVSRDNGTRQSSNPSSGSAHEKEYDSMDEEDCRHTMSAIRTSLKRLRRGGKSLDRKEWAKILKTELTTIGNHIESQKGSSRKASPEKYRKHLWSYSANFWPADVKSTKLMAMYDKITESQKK

Chain of Sialic acid-binding Ig-like lectin 9 (Homo sapiens) (Q9Y336 whole entry): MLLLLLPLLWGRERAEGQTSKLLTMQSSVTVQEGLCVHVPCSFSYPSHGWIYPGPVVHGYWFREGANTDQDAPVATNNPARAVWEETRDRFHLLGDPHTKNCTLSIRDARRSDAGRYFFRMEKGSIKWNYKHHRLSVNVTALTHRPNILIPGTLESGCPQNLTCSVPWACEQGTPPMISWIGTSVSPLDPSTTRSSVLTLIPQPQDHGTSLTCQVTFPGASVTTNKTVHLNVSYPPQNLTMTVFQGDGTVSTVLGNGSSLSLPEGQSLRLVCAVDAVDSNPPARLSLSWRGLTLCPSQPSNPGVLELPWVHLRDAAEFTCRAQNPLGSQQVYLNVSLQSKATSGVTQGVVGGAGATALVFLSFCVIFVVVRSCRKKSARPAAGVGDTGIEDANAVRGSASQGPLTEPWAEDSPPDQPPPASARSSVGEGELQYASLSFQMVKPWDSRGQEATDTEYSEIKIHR
Chain of Protein translocase subunit SecA (Escherichia coli (strain K12)) (P10408 whole entry): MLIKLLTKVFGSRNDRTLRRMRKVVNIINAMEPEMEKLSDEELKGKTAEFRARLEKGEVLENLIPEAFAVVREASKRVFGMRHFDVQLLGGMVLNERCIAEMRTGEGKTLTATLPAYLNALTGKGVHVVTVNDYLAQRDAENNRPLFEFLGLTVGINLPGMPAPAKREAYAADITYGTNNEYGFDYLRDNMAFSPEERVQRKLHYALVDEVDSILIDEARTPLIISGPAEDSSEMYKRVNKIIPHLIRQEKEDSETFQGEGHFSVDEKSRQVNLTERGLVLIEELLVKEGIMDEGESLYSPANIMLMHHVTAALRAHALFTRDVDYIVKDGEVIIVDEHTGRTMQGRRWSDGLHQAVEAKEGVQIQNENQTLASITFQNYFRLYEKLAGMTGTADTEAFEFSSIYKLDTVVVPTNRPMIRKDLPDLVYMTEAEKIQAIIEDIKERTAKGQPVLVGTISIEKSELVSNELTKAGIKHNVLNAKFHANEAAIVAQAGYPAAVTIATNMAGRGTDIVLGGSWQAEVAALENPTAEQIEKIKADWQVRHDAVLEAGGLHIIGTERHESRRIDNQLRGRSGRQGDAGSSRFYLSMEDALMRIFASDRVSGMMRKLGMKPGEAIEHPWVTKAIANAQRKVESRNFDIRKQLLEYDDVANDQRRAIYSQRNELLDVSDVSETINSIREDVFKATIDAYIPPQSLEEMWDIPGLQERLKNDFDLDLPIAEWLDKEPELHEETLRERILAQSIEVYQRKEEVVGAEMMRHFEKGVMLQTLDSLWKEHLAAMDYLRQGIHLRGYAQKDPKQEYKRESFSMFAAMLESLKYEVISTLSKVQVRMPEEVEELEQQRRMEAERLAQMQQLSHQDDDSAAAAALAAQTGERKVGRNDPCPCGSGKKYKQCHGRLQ

Row | SMILES | Percent Effect [1] [%] | Percent Effect [2] [%] | Percent Effect [3] [%] | Percent Effect [4] [%] | Percent Effect [5] [%] | Percent Effect [6] [%] | Percent Effect [7] [%] | Percent Effect [8] [%] | Percent Effect [9] [%] | Percent Effect [10] [%] | Percent Effect [11] [%]
1 | Cc1nnc(C(C)NCC2(c3ccc(Cl)cc3)CCCC2)o1 (stereo unspecified) | -2.66 | -8.11 | -5.55 | 5.04 | -1.74 | -4.76 | 7.07 | 19.5 | 0.529 | -4.88 | 0.504
2 | CC(C1CC1)N(C(=O)NCCCn1nc2ccccn2c1=O)C1CC1 (stereo unspecified) | -5.32 | 16.4 | -9.44 | 24 | 3.13 | 20.9 | 15.3 | 1.6 | 4.3 | 15 | -6.77
3 | O=C(NCc1ccccn1)c1nnn(-c2ccc(Br)cc2)n1 | -3.5 | 18.2 | -2.49 | -2.46 | 1.68 | -5.81 | 13.2 | 16.1 | 5.29 | 11.5 | -12.6
4 | COCc1cn([C@@H]2c3ccccc3C3(CCNCC3)[C@H]2O)nn1 | -4.27 | 9.72 | 2.64 | 16.1 | 6.71 | 24.7 | 3.16 | 3.98 | 4.21 | 10.3 | -5.28
5 | COCCn1cc2c(n1)C(CNCc1ccc(F)cc1)OCC2 (stereo unspecified) | -5.93 | 8.11 | -0.136 | -5.65 | -0.195 | 5.42 | 16.8 | -4.69 | 11.9 | 11 | -6.25
6 | Cn1cc(CN2CC[C@H]3O[C@H](C(=O)NCc4ccco4)CC[C@H]32)cn1 | -0.286 | 5.33 | -3.22 | -1.09 | -7.14 | -53.2 | 6.67 | -2.52 | 1.04 | 12.5 | -5.84
7 | CC(=O)N1CCCC(c2cnc(-c3c(C)nn(C)c3C)cn2)C1 (stereo unspecified) | -2.17 | 0 | 6.16 | -0.374 | -2.17 | -1.17 | -4.67 | 8.02 | 2.13 | 6.41 | -1.64
8 | CN(Cc1ccccc1F)C(=O)CS(=O)(=O)Cc1ccc(Cl)c(Cl)c1 | 0.269 | 10.4 | 6.8 | 0.809 | 2.06 | -8.21 | 4.29 | 9.03 | -6.67 | -296 | -20.3
9 | O=C(Nc1ncn(CC(=O)N2CCCCCC2)n1)C1CCCO1 (stereo unspecified) | -2.31 | 7.89 | 0.569 | 1.68 | -6.39 | 4.6 | 1 | 17.6 | 2.45 | 9.76 | -1.04
10 | Cc1cnn(CC2CCCCN2C(=O)c2ccc3nnc(C)n3c2)c1 (stereo unspecified) | 3.48 | 13 | -0.0421 | -9.14 | -4.6 | -1.9 | 15.9 | 21 | 5.71 | 18.8 | -5.8
11 | O=C(CN1CCc2ccccc21)Nc1ccc(OC(F)F)cc1 | -2 | 1.39 | 0.216 | 8.48 | -2.23 | 0.883 | 21.1 | 8.31 | 0 | -7.69 | 88.5
